Measured values taken from PubChem BioAssay AID1566 (Sanford-Burnham Center for Chemical Genomics, 2009).
In all, about 290,000 compounds went through this assay and about 1,800 (0.62%) were called active. The list comes from a sample in which actives are over-represented; it also holds similar structures and randomly drawn compounds. A number with no mark means an inactive call. Rule as the data show it: active = inhibition above about 50%; inactive = the rest.

Assay: inhibition of NOD2-driven NF-kB reporter – cell-based, luminescence, uHTS, HEK293 (AID 1566)
Conditions: HEK293 NOD2/NF-kB luciferase reporter, at 4 µM, stronger effect = higher value

Point of comparison: `Cc1ccc(-n2nc3c(=O)n(CCCC(=O)N4CCC(C)CC4)nc(C)c3c2C)cc1`, inhibition 27.9%. Against it:
- Cc1nc(SCc2ccc(F)cc2)c2oc3ccccc3c2n1 — lower, 11.8%
- CC1CC(C)CN(c2ncnc3c2cnn3-c2ccc(Cl)cc2)C1 (centres undefined) — lower, 27.7%
- c1ccc(-n2ncc3c(N4CCCCC4)ncnc32)cc1 — lower, -32.5%
- CCOC(=O)C1CCN(c2ncnc3c2cnn3-c2ccccc2)CC1 — lower, 1.8%
- COc1ccc(-n2ncc3c(N4CCC(C)CC4)ncnc32)cc1 — lower, -97.6%
- CCOC(=O)C1CCN(c2ncnc3c2cnn3-c2ccc(OC)cc2)CC1 — lower, 23.8%
- COc1ccc(-n2ncc3c(N4CCC(C(N)=O)CC4)ncnc32)cc1 — lower, -46.4%
- Clc1ccc(-n2ncc3c(N4CCCC4)ncnc32)cc1 — lower, 17.1%
- CC1CCCN(c2ncnc3c2cnn3-c2ccccc2)C1 (centres undefined) — lower, -14.2%
- CCCc1cc(=O)oc2cc(OCC(=O)NCc3ccccn3)ccc12 — lower, 8.8%
- CSc1ncc(Cl)c(C(=O)Nc2c(C)cccc2C)n1 — lower, -5.2%
- N#Cc1c(NCCN)nc(-c2ccccc2)c2c1CCCC2 — lower, 10.4%
- O=C(/C=C/c1cccc(Cl)c1)NCc1ccccc1 — lower, 9.9%
- CN(Cc1nc(Cc2ccccc2F)no1)Cc1cccc2ncccc12 — lower, 19.2%
- COc1ccc(NC(=O)COC(=O)C2CCC(C(C)(C)C)CC2)c([N+](=O)[O-])c1 (centres undefined) — lower, 16.1%
- Cc1cc(C(F)(F)F)nc(CCNCc2c(C(=O)N3CCCC3)nc3ccccn23)n1 — lower, 12.8%
- Cc1ccc(/C=N/c2sc3c(c2C(N)=O)CCCC3)o1 — lower, -59.1%
- COc1ccc(-n2c(=S)[nH]c3cc(C(=O)Nc4cccc(C)c4)ccc3c2=O)cc1 — lower, -42%
- O=C(O)CC1NC(=O)N(c2ccc(Cl)cc2)C1=O (centres undefined) — lower, 5.4%
- N#CC1=C(SCc2ccccc2)NC(=O)CC1c1cccc(O)c1 (centres undefined) — lower, 12.9%
- O=S(=O)(c1ccc(Cl)cc1)N1CCN(S(=O)(=O)N2CCCCCC2)CC1 — lower, -1.1%
- CC(C)(C)OC(=O)N1CCC(c2cc(=O)n3[nH]c(-c4ccc(Cl)cc4)cc3n2)CC1 — lower, 8%
- Cc1nc2sc(C(c3ccc(Cl)cc3)N3CCN(C(=O)c4ccco4)CC3)c(O)n2n1 (centres undefined) — lower, 1.9%
- COc1ccc(S(=O)(=O)Nc2ccc3c(c2)OCCO3)cc1OC — lower, 4%
- Cc1ccc(NS(=O)(=O)c2ccc(-c3cnc(C4CC4)o3)cc2)cc1 — lower, -3.1%
- COc1ccc(C)cc1NS(=O)(=O)c1ccc(-c2cnc(C3CC3)o2)cc1 — lower, 27.1%
- COc1ccc(S(=O)(=O)Nc2ccc3c(c2)OCO3)cc1OC — lower, -22.1%
- COc1ccc(-c2noc(-c3ccoc3C)n2)cc1 — lower, -47.8%
- CC(C)(C)C(=O)Nc1ccc(-c2cnco2)cc1 — lower, 2.7%
- Cc1ccc(CC(=O)Nc2ccc(C(=O)N3CCCCC3)cc2)cc1 — lower, 0.3%
- Cc1ccc(C23CC4CC(CC(NC(=O)NC(C)(C)CO)(C4)C2)C3)cc1 — lower, -8.2%
- COc1ccccc1C1(O)C(=O)Nc2ccccc21 (centres undefined) — lower, 24.1%
- CCOC(=O)N/N=C/c1c(C)nn(-c2ccccc2Cl)c1Cl — lower, -45.5%
- Cc1nn(-c2ccccc2Cl)c(Cl)c1/C=N/Nc1cccc(C(=O)O)c1 — lower, -183%
- COc1ccccc1NC1=C(C)C(=O)CC1 — lower, 5.8%
- Cc1cccc(NC(=O)N2CCC(C(=O)c3ccc(F)cc3)CC2)c1 — lower, -7.7%
- O=C1CCCN2N=C(SCC(=O)Nc3cccc(Cl)c3)SC2=N1 — higher, 43.7%
- O=C1CCCN2N=C(SCC(=O)Nc3cccc(F)c3)SC2=N1 — lower, -16.8%
- CCC(C(=O)NCCCN1CCCCCC1)n1nc(C)c2sc3ccccc3c2c1=O (centres undefined) — lower, -40.3%
- CCC(C)(C)c1ccc(OCCCC[n+]2ccc(C)cc2)c(C(C)(C)CC)c1 — higher, 29.7%
- CCC(C)(C)c1ccc(OCCCC[n+]2ccccc2)c(C(C)(C)CC)c1 — lower, 12%
- CC(C)(C)NC(=O)NC(=O)COC(=O)Cc1c(Cl)cccc1Cl — lower, 1.1%
- COc1ccc(CCNc2oc(Cc3ccccc3)nc2C#N)cc1OC — higher, 36.6%
- COc1ccc(CCNc2oc(COc3ccc(F)cc3)nc2C#N)cc1 — lower, -49.7%
- COc1ccc(CCNc2oc(COc3ccccc3)nc2C#N)cc1 — lower, -27.2%
- COc1ccc(CCNc2oc(COc3ccccc3F)nc2C#N)cc1OC — lower, 9.2%
- CCOC(=O)N1CCN(C(=O)CSc2nc3c(cnn3-c3ccccc3)c(=O)[nH]2)CC1 — lower, 2.1%
- COc1ccc(-c2cc(=O)oc3c(C)c(OCC(=O)NCC4CCC(C(=O)O)CC4)ccc23)cc1 (centres undefined) — lower, 23.3%
- CCSC1=C(C#N)C2(CCCCC2)C(C#N)C(=O)N1 (centres undefined) — lower, 10.3%
- N#CC1=C(SCC(=O)NC2CC2)NC(=O)C(C#N)C12CCCCC2 (centres undefined) — lower, -1.6%
- Cc1nn(-c2cc(N3CCCCC3)ccc2[N+](=O)[O-])c(=O)c2ccccc12 — lower, -6.2%
- CCC(C)[C@H](NC(=O)C1CC(=O)N(c2ccc(OC)cc2)C1)C(=O)N1CCCCC1 (some centres undefined) — lower, 12.9%
- COC(=O)c1ncn(C2OC(COC(C)=O)C(OC(C)=O)C2OC(C)=O)n1 (centres undefined) — lower, 18.8%
- CCN1CCN(CCC(=O)Nc2ccc(F)c(F)c2)CC1 — lower, 1.5%
- CCN(CC)S(=O)(=O)c1ccc2nnn(O)c2c1 — lower, -3.6%
- Cc1nn(-c2ccccc2)c2nc(C(F)(F)F)[nH]c(=O)c12 — higher, 30.5%
- Cc1ccc(-n2nc(C)c3c(=O)[nH]c(C(F)(F)F)nc32)cc1 — higher, 32.3%
- O=C(CCCOc1ccc(Cl)cc1Cl)Nc1ccccn1 — lower, -183%
- O=C(COc1ccc(Cl)cc1Cl)Nc1ccc(Cl)cn1 — lower, -209%
- Cc1cccc(NC2=NCC(=O)N2CCc2ccccc2)c1 — lower, -0.2%
- COc1cc(C(=O)N(c2ccc(C)c(C)c2)C2C=CS(=O)(=O)C2)cc(OC)c1OC (centres undefined) — lower, -4.9%
- COc1ccc(-c2noc(CCC(=O)O)n2)cc1 — lower, 11.3%
- O=C(O)CCCc1nc(-c2ccccc2)no1 — lower, -10%
- O=C(NCCc1ccc(C(F)(F)F)cc1)C1CCC(=O)N(CCc2cccc(F)c2)C1 (centres undefined) — lower, -4.6%
- CN(C)/N=C/C=C1\CC/C(=C\c2ccc(Br)cc2)C1=O — lower, -21.2%
- COc1ccc(/C=C2\CCC/C(=C\C=N\N(C)C)C2=O)cc1 — lower, -25.5%
- Cc1ccc(-c2cc(C(F)F)nc(N3CCOCC3)n2)cc1 — lower, 15.5%
- O=C1CCN(C2CCN(Cc3nc(Cc4ccccc4F)no3)CC2)CCN1 — lower, 5.8%
- COc1ccc(C(=O)N2CCC(n3nccc3NC(=O)C3CC3)CC2)c(OC)c1OC — lower, 12.7%
- O=C(NC(O)C(=O)c1ccccc1)c1cccs1 (centres undefined) — lower, 10%
- CC(C)(C)c1ccc(C(=O)NNC(=O)c2cccc(-n3cnnn3)c2)cc1 — lower, 13.7%
- Cc1nc(N2CCN(c3ccccn3)CC2)c2c(C)c(C(=O)Nc3ccc(F)cc3Cl)sc2n1 — higher, 33.8%
- Cc1nc(N2CCN(c3ccccn3)CC2)c2c(C)c(C(=O)N3CCN(c4cccc(Cl)c4)CC3)sc2n1 — higher, 38.7%
- Cc1c(C(=O)N2CCN(c3ccccn3)CC2)sc2ncnc(N3CCOCC3)c12 — lower, -1.8%
- Cc1nc(N2CCN(c3ccccn3)CC2)c2c(C)c(C(=O)Nc3ccc(F)cc3F)sc2n1 — lower, 3.4%
- COc1ccccc1N1CCN(C(=O)c2sc3nc(C)nc(N4CCN(c5ccccn5)CC4)c3c2C)CC1 — lower, 16%
- Cc1nc(N2CCN(c3ccccn3)CC2)c2c(C)c(C(=O)Nc3ccc(Cl)cc3)sc2n1 — lower, 15.9%
- Cc1c(C(=O)N2CCN(c3ccccc3)CC2)sc2ncnc(N3CCN(c4ccccn4)CC3)c12 — higher, 39.4%
- Cc1nc(N2CCN(c3ccccn3)CC2)c2c(C)c(C(=O)Nc3c(F)cc(F)cc3Br)sc2n1 — higher, 33.9%
- O=C1CCCN1CCCNS(=O)(=O)c1ccc(Br)cc1 — lower, 6.2%
- Cn1c(=O)n(CC(=O)O)c(=O)c2c1nc1n2CCCN1CCc1ccccc1 — lower, 4.6%
- CCC(=O)C1CCCN(C(=O)c2ccc3nc(-c4cccc(OC)c4)oc3c2)C1 (centres undefined) — lower, -51.5%
- CC(C)Cc1cc(C(=O)N2CCCC(C(=O)c3cc(F)ccc3F)C2)n(C)n1 (centres undefined) — lower, 23.7%

For `Clc1ccc(-n2ncc3c(N4CCCCCC4)ncnc32)cc1`, the inhibition was 70.6% (active).
In the case of `CC1CCCN(c2ncnc3c2cnn3-c2ccc(Cl)cc2)C1` (centres undefined), the inhibition is reported as 86.2% (active).
For `COc1ccc(-n2ncc3c(N4CCCCC4)ncnc32)cc1`, the inhibition was 67.7% (active).
In the case of `CCOC(=O)C1CCN(c2ncnc3c2cnn3-c2ccc(Cl)cc2)CC1`, the inhibition is reported as 57.5% (active).
In the case of `COc1ccc(NS(=O)(=O)c2ccc3c(c2)OCCO3)cc1OC`, the inhibition is reported as 52.2% (active).
In the case of `Cc1nn(-c2ccccc2Cl)c(Cl)c1/C=N/Nc1nc2ccccc2s1`, the inhibition is reported as 78.1% (active).
For `O=C1CCCN2N=C(SCC(=O)Nc3cccc(C(F)(F)F)c3)SC2=N1`, the inhibition was 58.1% (active).
With `O=C(COc1ccc(Cl)cc1Cl)Nc1ccccn1` the inhibition was 62.1% (active).
With `COc1ccc(-c2noc(CCCC(=O)O)n2)cc1` the inhibition was 57.7% (active).
For `CN(C)/N=C/C=C1\CCC/C(=C\c2ccc(F)c(F)c2)C1=O`, the inhibition was 63% (active).
